Assay results taken from ChEMBL document CHEMBL4888484, “Replenishing the malaria drug discovery pipeline: Screening and hit evaluation of the MMV Hit Generation Library 1 (HGL1) against asexual blood stage Plasmodium falciparum ,using a nano luciferase reporter read-out” (2022).
The whole screen tested about 4,800 compounds, of which about 410 (8.5%) showed an effect of 50% or more. What follows is part of a selection rich in strong results, with near analogues and random picks from the rest.

tested on: Plasmodium falciparum; assay: Confirmatory screen in NF54 pLDH assay, in single point, at 2uM, 72h; type: functional, Erythrocyte; settings: timepoint 72 hour

**Q.** With Clc1ccc(Cl)c(-c2ccc(CNn3cnnc3)o2)c1 as the molecule, how does the “% Inhibition” value read?
**A.** 11%

**Q.** With C[C@H]1C(=O)N(C)C[C@@H](CNS(=O)(=O)c2ccccc2)N1Cc1cccnc1 as the molecule, how does the “% Inhibition” value read?
**A.** 9%

**Q.** Which “% Inhibition” value does the source give for Nc1nc(-c2ccccc2)c2cc3c(nn12)C[C@H](c1ccc(F)cc1)CC3=O here?
**A.** -6%

**Q.** Which “% Inhibition” value does the source give for CN(Cc1ccc(F)cc1Cl)[C@H]1CCc2nnc(C3CCOCC3)n2CC1 here?
**A.** -4%

**Q.** With C#CCNC(=O)[C@H](C#N)c1nc(C)c(C)s1 as the molecule, how does the “% Inhibition” value read?
**A.** 10%

**Q.** Which “% Inhibition” value does the source give for COc1cccc(-c2cc(C(=O)N3CCCN(C(=O)c4cc(-c5cccc(OC)c5)nc5ccccc45)CC3)c3ccccc3n2)c1 here?
**A.** -26%

**Q.** C[N+]12CCCCC1C(OC(=O)C1(c3ccccc3)CCCC1)CCC2 (stereo not given) was tested. Which “% Inhibition” value did it give?
**A.** 60%

**Q.** Which “% Inhibition” value does the source give for CC1CN(CC(=O)NCCC#N)C(C)CO1 (stereo not given) here?
**A.** 1%

**Q.** With COc1ccc(N2CCN(Cc3cc(-c4ccc(Cl)cc4)no3)CC2)cc1 as the molecule, how does the “% Inhibition” value read?
**A.** -19%

**Q.** CCN1C(=O)Cc2cc(NS(=O)(=O)Cc3ccccc3)ccc21 was tested. Which “% Inhibition” value did it give?
**A.** 12%

**Q.** Which “% Inhibition” value does the source give for CC(C)(c1ccc(F)cc1)C1(NC(=O)CCc2nccs2)CC1 here?
**A.** -12%

**Q.** Cc1ccc(CN2CCN(C[C@@H](O)Cn3c4ccccc4n4c(=O)cc(C)c(C#N)c34)CC2)c(C)c1 was tested. Which “% Inhibition” value did it give?
**A.** 96%

**Q.** For Cc1ccc(NC(=O)C2C3NC(=O)N(c4ccccc4)C2(C)Oc2ccc(C)cc23)c(C)c1 (stereo not given), which “% Inhibition” value is on record?
**A.** -9%

**Q.** For CC1(CCCCNC(=O)N2CC[C@H](S(C)(=O)=O)C2)OCCO1, which “% Inhibition” value is on record?
**A.** 6%

**Q.** How did the “% Inhibition” value turn out when O=C1C[C@@H](c2cccc(Br)c2)c2c(O)nc(N3CCOCC3)nc2N1 was run?
**A.** -7%

**Q.** How did the “% Inhibition” value turn out when CC(C)(C)OC(=O)Nc1cccc(N)n1 was run?
**A.** 8%

**Q.** With O=C(Nc1nc(CCc2c[nH]c3ccccc23)n[nH]1)c1cccnc1 as the molecule, how does the “% Inhibition” value read?
**A.** 12%

**Q.** With Cc1cc(N2CC(OCc3ccccc3)C2)nc(Nc2cccc(O)c2)n1 as the molecule, how does the “% Inhibition” value read?
**A.** 96%

**Q.** With c1ccc(-c2nnc3nc(N4CCOCC4)nc(N4CCOCC4)n23)cc1 as the molecule, how does the “% Inhibition” value read?
**A.** 6%

**Q.** Which “% Inhibition” value does the source give for CC(C)NC(=O)C(=O)Nc1nccs1 here?
**A.** -19%

**Q.** For COc1ccnc(CN2CC[C@](C)(O)[C@H](O)C2)c1, which “% Inhibition” value is on record?
**A.** 6%

**Q.** Which “% Inhibition” value does the source give for CCc1nnc(NC(=O)NCc2c[nH]nn2)s1 here?
**A.** -6%

**Q.** For CC(C(=O)N1CCCC1c1cccs1)N(C)Cc1ncnn1C (stereo not given), which “% Inhibition” value is on record?
**A.** 4%

**Q.** How did the “% Inhibition” value turn out when CN1CCN(c2nc(O)c3c(n2)NC(=O)C[C@H]3c2c(F)cccc2Cl)CC1 was run?
**A.** -6%

**Q.** For CCOc1cc(CNC2CCCCC2)cc(Cl)c1OCc1ccc(C)cc1, which “% Inhibition” value is on record?
**A.** -4%

**Q.** CC1CN(CCCNC(=O)Cc2c[nH]c3ccc(F)cc23)CC(C)O1 (stereo not given) was tested. Which “% Inhibition” value did it give?
**A.** -4%

**Q.** For O=C(c1cc2ccccc2[nH]1)N1CCc2sc(Cl)cc2C1, which “% Inhibition” value is on record?
**A.** 5%

**Q.** How did the “% Inhibition” value turn out when COc1cc(CNCCN2CCOCC2)ccc1OCc1cccc(C)c1 was run?
**A.** 7%

**Q.** How did the “% Inhibition” value turn out when Cc1cc(N)nc(Nc2ccc(Nc3ccccc3)cc2)n1 was run?
**A.** 97%

**Q.** Which “% Inhibition” value does the source give for Cc1ccc[n+](Cc2ccc3ccccc3n2)c1 here?
**A.** 53%

**Q.** For Cc1cc(NC(=O)C(=O)NC2CC(C)CC(C)(C)C2)n(-c2nc3c(c(=O)[nH]2)CCC3)n1 (stereo not given), which “% Inhibition” value is on record?
**A.** 84%

**Q.** For CN(C(=O)C1CC=CC1)c1ccc(NC(=O)C2CC=CC2)cc1Cl, which “% Inhibition” value is on record?
**A.** -13%

**Q.** Which “% Inhibition” value does the source give for CCN(C)C1(CNC(=O)c2ccc(-c3cc(F)ccc3O)cc2)CCCC1 here?
**A.** 11%

**Q.** How did the “% Inhibition” value turn out when COc1cccc(C(=O)Nc2noc(-c3cccc(OC)c3)c2-c2ccc(Cl)cc2)c1 was run?
**A.** -19%

**Q.** With O=C(NCC1CCCCC1O)c1cnn2ccncc12 (stereo not given) as the molecule, how does the “% Inhibition” value read?
**A.** -5%

**Q.** O[C@H]1Cc2ccccc2[C@H]1Nc1nc(-c2ccccn2)nc2c1CCNC2 was tested. Which “% Inhibition” value did it give?
**A.** -7%

**Q.** For Cc1nn(C)cc1C(=O)N1CCN(c2nncc3ccccc23)CC1, which “% Inhibition” value is on record?
**A.** -10%

**Q.** How did the “% Inhibition” value turn out when O=C(Nc1[nH]c(=O)ncc1F)c1coc(-c2ccccc2)n1 was run?
**A.** 71%

**Q.** How did the “% Inhibition” value turn out when Cn1cc(Cl)c(C(=O)Nc2cccc(S(=O)(=O)N3CCOCC3)c2)n1 was run?
**A.** 13%

**Q.** Which “% Inhibition” value does the source give for O=C(c1nnn(-c2ccccc2Cl)c1-c1cccnc1)N1CCC(Cc2ccccc2)CC1 here?
**A.** -8%

**Q.** Which “% Inhibition” value does the source give for O=C(N[C@@H]1CN(Cc2ccccn2)CCC[C@H]1O)c1ccc(OCc2ccccc2)cc1 here?
**A.** 42%

**Q.** Which “% Inhibition” value does the source give for COc1ccc(C(=O)N(CCO)CCN2CCOCC2)c(OC2CCCC2)c1 here?
**A.** 11%

**Q.** For Cc1cc(C)cc(NC(=O)Cc2nnc3ccc(C(=O)Nc4ccccc4)cn23)c1, which “% Inhibition” value is on record?
**A.** 8%

**Q.** Which “% Inhibition” value does the source give for O=C1[C@@H]2CCCN2C(=O)N1Cc1ccnc(OC2CCOCC2)c1 here?
**A.** -11%

**Q.** CCCCC(=O)N1CCc2[nH]nc(C(=O)NCCc3ccc(OC)cc3)c2C1 was tested. Which “% Inhibition” value did it give?
**A.** 2%

**Q.** How did the “% Inhibition” value turn out when C[C@]1(CCc2ccc(O)cc2)Nc2ccccc2-c2nc(=O)c(-c3ccc(F)cc3)nn21 was run?
**A.** -12%

**Q.** For O=S(=O)(c1ccccc1F)C1CNC1, which “% Inhibition” value is on record?
**A.** -18%

**Q.** For CC1CCC2(CC1)N=C(c1ccccc1)C(=O)N2CC(=O)N[C@H]1CCc2ccccc21 (stereo not given in full), which “% Inhibition” value is on record?
**A.** -4%

**Q.** CC(C)C(=O)N1N=C(C(C)C)C[C@]1(O)C(F)(F)F was tested. Which “% Inhibition” value did it give?
**A.** 13%

**Q.** How did the “% Inhibition” value turn out when O=C(Nc1cc(NC(=O)c2ccc(F)cc2)cc(Oc2cccnc2)c1)c1ccc(F)cc1 was run?
**A.** 5%

**Q.** For N#Cc1ccc2c(c1)N(Cc1ccccc1F)C(=O)[C@@H]1CCCN21, which “% Inhibition” value is on record?
**A.** 7%

**Q.** With COC(=O)c1nc(NC(=O)C2(C)CCCC2)sc1C(C)C as the molecule, how does the “% Inhibition” value read?
**A.** -9%

**Q.** With Cc1ccnc(Nc2ccc(N3CCNCC3)nn2)c1 as the molecule, how does the “% Inhibition” value read?
**A.** 65%

**Q.** How did the “% Inhibition” value turn out when COc1ccccc1C1c2[nH]c3ccccc3c2C[C@H]2C(=O)N(CC(O)c3ccccc3)CC(=O)N12 (stereo not given in full) was run?
**A.** 12%

**Q.** How did the “% Inhibition” value turn out when COc1cc(NC(=O)c2ccccc2Cl)cc(S(=O)(=O)c2ccc(Cl)cc2)c1 was run?
**A.** -15%

**Q.** How did the “% Inhibition” value turn out when O=C(Cc1ccc(N(Cc2cccc(F)c2)C(=O)C2CCCC2)cc1)NCCN1CCCCC1 was run?
**A.** 43%

**Q.** How did the “% Inhibition” value turn out when CCC(=O)OCCN1CCN(CCN(C(=O)CC)c2ccc(C3CCCC3)cc2)CC1 was run?
**A.** 3%

**Q.** Which “% Inhibition” value does the source give for O=C(c1csc(C(=O)N2CCCC2)n1)N1CCN(Cc2ccccc2)CC1 here?
**A.** -4%

**Q.** For COC1CCC(CC(=O)N[C@H]2CC(=O)N(c3ccccc3)C2)CC1 (stereo not given in full), which “% Inhibition” value is on record?
**A.** 10%

**Q.** CC[C@@H](CO)NC(=O)Nc1ccc(F)cc1 was tested. Which “% Inhibition” value did it give?
**A.** 8%

**Q.** For N#CCc1ncc(CCN2C(=O)c3ccccc3C2=O)s1, which “% Inhibition” value is on record?
**A.** 7%

**Q.** How did the “% Inhibition” value turn out when O=C1c2cc3ccccc3c(-c3ccccc3)c2C(=O)N1c1ccccc1 was run?
**A.** -16%

**Q.** With CCn1nccc1CN(C)C(=O)c1cc(S(=O)(=O)N(C)C)c(Cl)cc1Cl as the molecule, how does the “% Inhibition” value read?
**A.** -10%

**Q.** For CCC(=O)Nc1nc2c(OC)cc(NS(=O)(=O)c3c(C)noc3C)cc2s1, which “% Inhibition” value is on record?
**A.** 10%

**Q.** Which “% Inhibition” value does the source give for CC(=O)Nc1cccc(C#CCN2CCN(c3ccc(F)cc3)CC2)c1 here?
**A.** 13%
